# Compound activity as filed in PubChem.
# LGR2 inh = inhibitors of bursicon-induced LGR2 CRE-luciferase signal, primary screen, cell-based, HEK293, CRE-luciferase reporter, bursicon stimulation. Drosophila bursicon receptor LGR2 (rickets). bursicon-stimulated, 4 h. inhibition, % at 9.99 µM. hit rate 0.35% among 380,000. AID 720647, 2013;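 active means drop in luminescence signal, shown as inhibition above about 50% in the replicate tests, limit read from the data, passing the limit was not always enough; inconclusive means probably only some replicates passing the limit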;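 further: agonist challenge used bursicon conditioned medium at about half maximal strength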
# EWS-Fli inh = EWS/Fli-driven NR0B1 reporter inhibitors, primary screen, A673 cells, NR0B1 luciferase, luminescence, MLPCN library; viability-normalised; inhibition, % at 12.6 µM; hit rate 0.67% among 350,000;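 active means mean inhibition of at least 50% after viability correction, with every replicate also passing that limit; inconclusive means mean reaches 50% but only one of two replicates passes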;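 further: firefly luciferase signal divided by Alamar Blue viability fluorescence both relative to DMSO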
# TROY signal inh = inhibitors of TROY-driven NF-kB signaling, primary screen, Q293 LMP1-TROYcd cells, NF-kB luciferase, uHTS. hit rate 0.98% among 360,000. Q293 LMP1-TROYcd NF-kB luciferase reporter, 4 h. inhibition, % at 10 µM;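 active means compounds whose plate-normalised and pattern-corrected inhibition of the luciferase reporter signal at the single screening dose is 50% or more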
# TWEAK-Fn14 inh = inhibitors of TWEAK-Fn14 signaling, primary screen, luciferase reporter cells, uHTS. TWEAK-stimulated Fn14 reporter cells, luciferase luminescence, 8 h. hit rate 2% among 360,000. inhibition, % at 10 µM; in the data active means inhibition above about 50%
# LMP1 NFkB inh = EBV LMP1-driven NF-kappaB luciferase reporter inhibitors, primary screen, cell-based, luminescence, single point | inhibition, % at 12.5 µM | hit rate 0.69% among 350,000 | AID 504558, 2011 | LMP1-induced NF-kappaB luciferase reporter cells; in the data active means inhibition above about 41%; inconclusive means no clear call, values can overlap the other calls;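 further: 0% = neutral control wells and 100% = reference inhibitor control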
# * = called active by the depositor; u = inconclusive; x = no result given. Shown are actives, neighbours in structure and some others; about 2.6% of the full set was active somewhere.
SMILES,LGR2 inh,EWS-Fli inh,TROY signal inh,TWEAK-Fn14 inh,LMP1 NFkB inh
CCN1/C(=C/c2ccc3cc(C)ccc3[n+]2CC)Sc2ccccc21,27,48,65*,72*,-6
CNc1ncnc(Sc2ccc(Cl)cc2)c1[N+](=O)[O-],16,27,-4,86*,x
O=C(c1cc(-c2ccccc2)n[nH]1)N1CCc2c([nH]c3ccccc23)C1c1ccccn1 (configuration not stated),1,23,41,59*,5
CCc1ccc(-c2csc(NC(=O)C3=NN(c4ccccc4)C(=O)CC3)n2)cc1,-4,x,51*,74*,3
C[C@@H]1CN([C@H](C)CO)C(=O)c2c(c3ccccc3n2C)-c2ccccc2CO[C@@H]1CN(C)C(=O)c1cc(Cl)cc(Cl)c1,17,6,x,x,x
COc1ccc2c3c([nH]c2c1)[C@H](CO)N(C(=O)C1CCC1)CC31CN(Cc2cccc(F)c2)C1,15,2,x,x,x
Cc1ccnc(NC(=O)c2cccc(S(=O)(=O)N3CCN(c4ccccc4)CC3)c2)c1,u,34,49,72*,16
O=C(Nc1nc2ccccc2s1)c1cc(-c2ccco2)nc2ccccc12,-1,-6,-21,18,5
O=C(Nc1cc(Sc2ccccn2)cc([N+](=O)[O-])c1)c1cccc(Cl)c1,35,20,47,78*,4
COc1cccc(NC(=O)C[C@@H]2CC[C@@H]3[C@@H](COc4ccc(NC(=O)C5CCOCC5)cc4C(=O)N3C)O2)c1,26,-2,x,x,x
Cc1ccccc1C(=O)Oc1cc(N)n(S(=O)(=O)c2ccccc2)n1,3,-30,25,55*,-3
CCCc1cc(C(=O)O)c2ccccc2n1,x,x,20,8,-5
Cc1noc(C)c1NC(=O)N[C@@H]1C=C[C@H](CC(=O)Nc2ccccc2)O[C@@H]1CO,-5,-1,x,x,x
C[C@H](CO)N1C[C@H](C)[C@H](CN(C)C(=O)Nc2ccc3c(c2)OCO3)Oc2ccc(NC(=O)C3CCCCC3)cc2CC1=O,12,5,x,x,x
O=C(Nc1cccc(S(=O)(=O)N2CCCC2)c1)c1ccc2c(=O)n3c(nc2c1)CCCCC3,0,7,28,57*,17
CC(=O)O[C@H]1C(=O)[C@@]2(C)C([C@H](OC(=O)c3ccccc3)[C@]3(O)C[C@H](OC(=O)[C@H](O)[C@@H](NC(=O)c4ccccc4)c4ccccc4)C(C)=C1C3(C)C)[C@]1(OC(C)=O)CO[C@@H]1C[C@H]2O (some centres not stated),7,55*,6,37,0
COc1cccc(NC(=O)c2cc3ccccc3oc2=O)c1,25,33,22,86*,28
CN(C)c1ccc(-c2nc3ccccc3n2C)cc1,74*,x,-3,43,50*
C[C@H](CO)N1C[C@H](C)[C@H](CN(C)C(=O)Nc2cccc3ccccc23)Oc2ccc(NS(C)(=O)=O)cc2CC1=O,17,x,x,x,x
CCCC(=O)N1CCC2(CC1)CN(S(C)(=O)=O)[C@@H](CO)c1c2c2ccc(OC)cc2n1C,-2,-7,x,x,x
CC(=O)NC[C@H]1[C@@H](c2ccc(-c3ccccc3)cc2)[C@H](CO)N1C(=O)C1CC1,5,4,x,x,x
O=C(c1cccs1)N1CCN(c2ncc(C(F)(F)F)cc2Cl)CC1,-1,-9,-23,-27,6
COc1ccc(-n2nc3c(N4CCC(C(=O)NCc5ccccc5C)CC4)nnc(C)c3c2C)cc1,x,x,-11,-1,-5
O=c1[nH]c(=S)[nH]c2c1C(c1ccc(Br)cc1)c1c([nH]c(=S)[nH]c1=O)O2,13,7,4,77*,-1
CC(C)NC(=O)N(C)C[C@H]1Oc2c(NC(=O)Nc3ccc(C(F)(F)F)cc3)cccc2C(=O)N([C@@H](C)CO)C[C@@H]1C,-5,-3,x,x,x
SMILES,LGR2 inh,EWS-Fli inh,TROY signal inh,TWEAK-Fn14 inh,LMP1 NFkB inh
CCCCN(CC)Cc1ccc(CNC(=S)Nc2ccc(C)cc2Cl)o1,2,21,42,74*,9
CCCC#Cc1cnc2c(c1)C(=O)N([C@H](C)CO)C[C@@H](C)[C@@H](CN(C)S(C)(=O)=O)O2,2,-5,x,x,x
COC(=O)C1C=CC(OC2OC(COC(C)=O)C(OC(C)=O)C(OC(C)=O)C2OC(C)=O)n2c(=O)n(-c3ccccc3)c(=O)n21 (configuration not stated),u,-4,-8,55*,-4
COCCCNC(=O)c1cc(-c2cccnc2)nc2ccccc12,5,3,57*,30,-5
COCCCNc1ccn2nc(-c3ccc(OCc4ccccc4)cc3)cc2n1,-23,-8,49,78*,x
CC(C)(C)c1nc(NC(=O)Nc2ccccc2)sc1Br,2,-63,23,61*,-23
CO[C@@H]1CN(C)C(=O)c2cc(NS(=O)(=O)CC(F)(F)F)ccc2OC[C@H](C)N(CC2CCCCC2)C[C@@H]1C,-6,-5,x,x,x
CCOC(=O)C(C(=O)OCC)C(Nc1ccc(Br)cc1)c1ccccc1 (configuration not stated),x,x,5,54*,-17
O=c1c2ccccc2oc2cc(C#Cc3ccccn3)ccc12,-39,-21,14,65*,-9
O=C(Nc1cc(Cl)ccc1O)c1snnc1-c1ccccc1,x,x,55*,9,13
C[C@H]1CN([C@@H](C)CO)S(=O)(=O)c2ccc(-c3ccccc3)cc2O[C@@H]1CN(C)Cc1cccnc1,-1,2,x,x,x
O=C(Cn1c2ccccc2c(=O)c2ccccc21)N/N=C/c1ccc(N2CCCC2)c([N+](=O)[O-])c1,-8,x,35,65*,14
C[C@H](CO)N1C[C@H](C)[C@@H](CN(C)CC2CC2)Oc2ccc(NS(=O)(=O)c3ccccc3)cc2C1=O,-1,1,x,x,x
C[C@@H]1CN([C@@H](C)CO)C(=O)c2cc(C#Cc3cccnc3)cnc2O[C@H]1CN(C)Cc1ccccc1,-2,-2,x,x,x
COc1ccc(/C=C2\SC(=S)N(CCC(=O)N3CCCCC3)C2=O)cc1,0,12,14,50*,6
O=C(Nc1ccc(F)cc1)N1CCCCN2[C@H](CO)[C@@H](c3ccc(C#CC4CC4)cc3)[C@@H]2C1,2,1,x,x,x
COc1ccc(NS(=O)(=O)c2cccc(NC(=O)c3ccc(S(=O)(=O)N4CCCCCC4)cc3)c2)cc1,x,x,45,70*,-14
Cc1cc(Nc2ccccc2)nn1C(=O)c1ccc(Br)cc1,x,x,x,53*,0
Cc1ccc(-c2cc(C(=O)N/N=C/c3c(C)nn(-c4ccccc4)c3C)n[nH]2)s1,-19,28,28,51*,4
CNC[C@H]1OCCCC[C@H](C)Oc2ccc(NS(=O)(=O)c3ccc(F)cc3)cc2C(=O)N([C@@H](C)CO)C[C@H]1C,-8,-13,x,x,x
c1ccc(NN=C2c3ccccc3-c3ccccc32)cc1,-18,-7,-25,-16,-9
CC(C)NC(=O)N(C)C[C@H]1Oc2c(NS(C)(=O)=O)cccc2C(=O)N([C@H](C)CO)C[C@@H]1C,6,0,x,x,x
O=C(CN1C(=O)COc2ccccc21)N(Cc1cccnc1)Cc1cccc(F)c1,-15,x,16,68*,7
C[C@H]1CN([C@@H](C)CO)C(=O)c2cccc(NC(=O)C3CCOCC3)c2O[C@H]1CN(C)C(=O)Nc1ccccc1,-12,0,x,x,x
